Results published in publication PMC6212790, “How bacterial xenogeneic silencer rok distinguishes foreign from self DNA in its resident genome”.
The full ranking holds about 33,000 sequences; the median of “e-score” is about -0.038, and the highest 2% start at about 0.33. The list comes from a sample in which the highest values are over-represented; it also holds similar and randomly drawn sequences.

Each sequence was assayed against T1, GST-Rok-C97-191 (Bacillus subtilis subsp. subtilis str. …, UniProt O34857 97-191) (assay: protein binding microarray; Rok is a gene silencer of Bacillus subtilis; high values mean tight binding). Details: protein: recombinant; tags: GST (pTH5325, pDEST15-Magic modified); dsDNA, one strand shown.
T1 sequence: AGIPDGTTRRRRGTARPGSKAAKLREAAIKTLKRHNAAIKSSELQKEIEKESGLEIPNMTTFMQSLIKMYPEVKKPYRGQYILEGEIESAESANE
How it was run: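 Every oligonucleotide joins a 25-mer constant primer to a 35-mer variable part drawn from a de Bruijn sequence of order 10, so each non-palindromic 8-mer appears at least 32 times and each palindromic 8-mer 16 times. The preference for every 8-mer is reported as a unitless, rank-based enrichment score (E-score). This score spans 0.5 for the most favored 8-mer to −0.5 for the most disfavored.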

Row | Sequence | binding signal
1 | AAATTCTA | 0.379 E-score
2 | CCATGCTA | 0.153 E-score
3 | AGATATAT | 0.421 E-score
4 | GTAATTAC | 0.43 E-score
5 | CACTGACG | 0.009 E-score
6 | ATGCCCGA | -0.167 E-score
7 | ATAATTGC | 0.26 E-score
8 | AACTAATT | 0.344 E-score
9 | CTATGTTA | 0.256 E-score
10 | CATATCGA | 0.0885 E-score
11 | ATTACCTG | 0.0992 E-score
12 | AATCTAAG | 0.234 E-score
13 | GATAGCTA | 0.367 E-score
14 | AGATAGAT | 0.349 E-score
15 | AACTAAGA | 0.223 E-score
16 | AATAGTGT | 0.242 E-score
17 | TGAGGTAA | 0.126 E-score
18 | ATGTTTAC | 0.00161 E-score
19 | CGCTACGA | 0.0242 E-score
20 | GCCGCAAC | -0.128 E-score
21 | ATTTTCTG | -0.0553 E-score
22 | TAGTAACA | 0.345 E-score
23 | CACATCTA | 0.151 E-score
24 | CATATCTA | 0.34 E-score
25 | ATATATGG | 0.279 E-score

Row | Sequence | binding signal
26 | TGGCGAAA | 0.0439 E-score
27 | GCGAGACC | -0.114 E-score
28 | AACAGCTC | 0.087 E-score
29 | AGGGAAAC | -0.0931 E-score
30 | CCTATATC | 0.0424 E-score
31 | ATACTACC | 0.379 E-score
32 | GACTATCA | -0.147 E-score
33 | ATTACTAA | 0.326 E-score
34 | ACCCACTG | -0.0641 E-score
35 | AGCGTGGA | 0.126 E-score
36 | CGACTCTA | -0.0898 E-score
37 | TAATTCAA | 0.168 E-score
38 | CATGTAGA | 0.327 E-score
39 | CCCGAAAC | -0.179 E-score
40 | ATATACAA | 0.365 E-score
41 | GCGGTTAA | 0.123 E-score
42 | TTACTAAA | 0.335 E-score
43 | CAGGGCTA | -0.0484 E-score
44 | ATCTCTAA | 0.106 E-score
45 | AGTAGAAC | 0.234 E-score
46 | ATATTTTA | 0.384 E-score
47 | CAGTAGTC | -0.151 E-score
48 | ATACAAAC | 0.371 E-score
49 | CAAGGATG | -0.044 E-score
50 | AAATTTTA | 0.374 E-score

Row | Sequence | binding signal
51 | AATATTAT | 0.21 E-score
52 | CATGGTTA | 0.0882 E-score
53 | ATTAAAAT | 0.218 E-score
54 | GTAGTGTA | 0.118 E-score
55 | GAACTAGC | 0.205 E-score
56 | TGAAGTAA | 0.132 E-score
57 | CAGATAGA | 0.16 E-score
58 | AATAGGGT | 0.0409 E-score
59 | CGAACTAA | 0.135 E-score
60 | CGGAGAAC | 0.0827 E-score
61 | ATAGGTAG | 0.358 E-score
62 | GAGATAGA | 0.15 E-score
63 | GACACTGC | -0.137 E-score
64 | AAATCCCA | 0.123 E-score
65 | AAAACCGA | 0.0507 E-score
66 | AAAATACA | 0.32 E-score
67 | AGTAAAAC | 0.246 E-score
68 | AAGGTTGA | 0.063 E-score
69 | CGATCTAA | -0.0333 E-score
70 | GGTTATTA | 0.0524 E-score
71 | CTAACTAA | 0.288 E-score
72 | GAACAGTA | 0.179 E-score
73 | AAAATGTG | 0.218 E-score
74 | AATATTCC | 0.106 E-score
75 | ATCTAGTA | 0.31 E-score

Row | Sequence | binding signal
76 | GACAAGTA | 0.226 E-score
77 | CCGTCGAA | 0.0267 E-score
78 | GAATAAGA | 0.0835 E-score
79 | TAAAAAAA | 0.328 E-score
80 | AAAAGATA | 0.137 E-score
81 | CAAAACTA | 0.401 E-score
82 | CCAACCTA | -0.0204 E-score
83 | TACTAGTA | 0.433 E-score
84 | AGATAGAC | 0.0495 E-score
85 | CTTTGCGC | -0.101 E-score
86 | CTAAGTAA | 0.266 E-score
87 | CGCAAATA | 0.178 E-score
88 | AACTACCT | 0.412 E-score
89 | CTCTATTA | 0.246 E-score
90 | CAAATGGC | 0.0931 E-score
91 | CAAAGAAC | 0.232 E-score
92 | TCTTAAAA | -0.0115 E-score
93 | ATGCTCCG | -0.113 E-score
94 | TAAAAGGA | -0.0824 E-score
95 | GGAAAATA | 0.331 E-score
96 | AGTGTAGG | 0.0625 E-score
97 | CAAATATG | 0.161 E-score
98 | CATGCTCC | -0.102 E-score
99 | AATTTTAC | 0.384 E-score
100 | GGCTAGAA | -0.162 E-score

Row | Sequence | binding signal
101 | GATTTCTA | 0.357 E-score
102 | CACGGGCA | -0.13 E-score
103 | GTAGTATA | 0.428 E-score
104 | AGTACTAT | 0.367 E-score
105 | CGGTAAAC | 0.0274 E-score
106 | CCGATATC | 0.0718 E-score
107 | GATAGATA | 0.347 E-score
108 | AATATTAA | 0.285 E-score
109 | CATCCATC | -0.0668 E-score
110 | CTAGTTGA | 0.2 E-score
111 | TTCTTCAA | -0.0566 E-score
112 | ACTACTAA | 0.379 E-score
113 | CTTATTCA | 0.048 E-score
114 | CCTGAAAC | -0.0142 E-score
115 | ACCGGTAG | 0.335 E-score
116 | AGTTCTAA | 0.142 E-score
117 | AGTTAAAA | 0.324 E-score
118 | TGAGAAAA | 0.154 E-score
119 | GATAGAGC | -0.0336 E-score
120 | ATGACGTA | -0.0485 E-score
121 | CGATTATA | 0.261 E-score
122 | AAACTACC | 0.473 E-score
123 | ATTTATAC | 0.348 E-score
124 | AGAATTTC | 0.255 E-score
125 | GAATTACC | 0.18 E-score

Row | Sequence | binding signal
126 | AAGGCAGC | 0.0072 E-score
127 | AGTAGCTG | 0.233 E-score
128 | CAGGAGCA | -0.151 E-score
129 | ACCTAAAA | 0.295 E-score
130 | GTACCAAC | 0.0505 E-score
131 | TAAAACGA | 0.027 E-score
132 | AATTCTAT | 0.286 E-score
133 | CATTATGA | 0.0691 E-score
134 | GTGTATTA | 0.11 E-score
135 | GGTCCGAC | -0.143 E-score
136 | AAATACGA | 0.0254 E-score
137 | AGACATTA | 0.0762 E-score
138 | AACTACAC | 0.33 E-score
139 | ATGTATAC | 0.308 E-score
140 | AGCTCGTA | 0.00298 E-score
141 | CTATATGC | 0.209 E-score
142 | AGCACGGA | 0.0231 E-score
143 | ACATGACC | 0.104 E-score
144 | AGAAACTA | 0.377 E-score
145 | CTAGCTAG | 0.294 E-score
146 | TGGAGGAA | -0.00731 E-score
147 | AGCATTTG | -0.0352 E-score
148 | ACACTAGT | 0.257 E-score
149 | AGCTCGGG | -0.116 E-score
150 | TACCCTCA | -0.129 E-score

Row | Sequence | binding signal
151 | CAAACTTA | 0.101 E-score
152 | ACTACCCG | 0.0272 E-score
153 | AGGACCGG | -0.171 E-score
154 | GAACTACA | 0.252 E-score
155 | GAATGCAA | -0.0262 E-score
156 | CTAGTAGC | 0.251 E-score
157 | AGAATTAC | 0.217 E-score
158 | GTAAATTA | 0.378 E-score
159 | CCTATTAG | 0.16 E-score
160 | ACCAACAT | 0.157 E-score
161 | CTAGATTA | 0.312 E-score
162 | AATATAAC | 0.205 E-score
163 | GATCTATA | 0.305 E-score
164 | CGGTCCAG | -0.196 E-score
165 | TGTACTAA | 0.191 E-score
166 | AGCTCTTA | 0.106 E-score
167 | CTAACTAC | 0.348 E-score
168 | ACAGCAAG | -0.0495 E-score
169 | AACCGATA | 0.108 E-score
170 | GAATACTA | 0.209 E-score
171 | AACTAGCT | 0.342 E-score
172 | ACCGGAAA | -0.1 E-score
